HDAC3 inhib: inhibitors of human histone deacetylase 3; recombinant HDAC3, fluorogenic peptide/trypsin coupled, fluorescence; inhibition, % at 8.3 µM; actives 0.15% (n = 320,000); AID 2718; in the data active = inhibition above about 26%, passing the limit was not always enough; inconclusive = no clear call, values can overlap the other calls
m5-HT2A agonist: agonists of mouse serotonin 5-HT2A receptor (HTR2A); actives 0.66% (n = 360,000); activation, % at 7.6 µM; P35363; CHO-K1 mHTR2A beta-arrestin complementation, luminescence; percent of 30 µM serotonin response;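 active = activation above a run cutoff, the mean activation of all tested compounds plus 3 SD, cut at about 14% in these data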;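 note: 0% = plate median of compound wells and 100% = 30 µM serotonin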
Fh CTSL1 inh: counter-screen for PFM18AAP inhibitors: inhibitors of F. hepatica cathepsin L1; recombinant F. hepatica cathepsin L1, Z-Leu-Arg-MCA fluorescence; inhibition, % at 5.96 µM; actives 0.49% (n = 300,000);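 active = inhibition above the mean of all tested compounds plus 3 SD, set per screening campaign, cut at about 17% in these data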;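 note: 0% = plate median of test compound wells and 100% = 1 µM Z-Phe-Ala-diazomethylketone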
LANA-H2A inh: blocks KSHV LANA binding to histone H2A/H2B; cell-free LANA-H2A/H2B peptide, fluorescence polarization; inhibition, % (test concentration not listed); actives 0.6% (n = 320,000); in the data active = inhibition mostly above about 10%, no sharp cut-off; inactive = mostly below about 6.7%
Target sequence (Q9QR71 whole entry, looked up): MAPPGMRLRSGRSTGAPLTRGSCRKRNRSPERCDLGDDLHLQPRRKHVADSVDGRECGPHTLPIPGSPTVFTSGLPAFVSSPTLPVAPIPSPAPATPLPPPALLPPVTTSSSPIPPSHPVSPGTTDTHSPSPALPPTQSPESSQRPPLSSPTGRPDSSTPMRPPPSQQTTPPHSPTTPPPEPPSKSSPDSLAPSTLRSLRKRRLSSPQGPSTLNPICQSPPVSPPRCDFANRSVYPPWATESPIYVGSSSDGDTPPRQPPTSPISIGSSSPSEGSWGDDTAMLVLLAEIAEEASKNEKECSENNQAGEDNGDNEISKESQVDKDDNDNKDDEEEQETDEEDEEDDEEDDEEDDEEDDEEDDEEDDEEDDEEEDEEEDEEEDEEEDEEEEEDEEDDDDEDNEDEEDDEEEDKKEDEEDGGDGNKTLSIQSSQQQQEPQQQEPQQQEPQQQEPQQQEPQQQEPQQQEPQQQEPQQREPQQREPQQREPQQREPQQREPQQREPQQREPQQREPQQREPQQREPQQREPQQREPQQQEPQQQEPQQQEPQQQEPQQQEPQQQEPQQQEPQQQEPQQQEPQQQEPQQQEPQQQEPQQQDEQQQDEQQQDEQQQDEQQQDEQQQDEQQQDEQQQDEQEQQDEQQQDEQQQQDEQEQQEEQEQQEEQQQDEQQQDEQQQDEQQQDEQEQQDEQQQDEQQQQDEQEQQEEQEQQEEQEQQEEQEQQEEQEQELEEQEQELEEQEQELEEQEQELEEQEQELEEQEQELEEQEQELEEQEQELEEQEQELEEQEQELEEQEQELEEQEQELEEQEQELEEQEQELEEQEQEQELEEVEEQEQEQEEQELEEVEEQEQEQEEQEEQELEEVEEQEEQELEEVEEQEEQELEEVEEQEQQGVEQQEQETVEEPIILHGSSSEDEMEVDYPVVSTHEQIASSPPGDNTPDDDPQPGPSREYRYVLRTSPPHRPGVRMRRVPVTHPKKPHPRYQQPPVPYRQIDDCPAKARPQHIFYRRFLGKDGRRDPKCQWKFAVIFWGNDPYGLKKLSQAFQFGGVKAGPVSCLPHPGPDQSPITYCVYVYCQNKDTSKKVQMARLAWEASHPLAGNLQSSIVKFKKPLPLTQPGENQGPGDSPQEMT
OPRM1 ag: activates human mu opioid receptor in HTR2A counterscreen. shares compounds with m5-HT2A agonist. U2OS OPRM1 beta-arrestin PathHunter, luminescence; DMSO 0%, DAMGO 9.3 µM 100%. activation, % at 9.3 µM. actives 5.3% (n = 2,300);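 active = mean activation above the mean of DMSO-only wells plus 3 SD, cut at about 0.5% in these data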
HTR2A ag conf: mouse HTR2A agonism confirmed. shares compounds with m5-HT2A agonist. activation, % at 7.6 µM. actives 19% (n = 2,300). CHO-K1 PathHunter beta-arrestin recruitment, luminescence; DMSO 0%, 30 µM serotonin 100%;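 active = mean activation across triplicates above the hit threshold derived in the original primary screen, cut at about 15% in these data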
* = called active by the depositor; ? = inconclusive; · = no result shown. The list is not random: actives were taken first. Their share in the collection is about 1.7%.

SMILES | HDAC3 inhib | m5-HT2A agonist | Fh CTSL1 inh | LANA-H2A inh | OPRM1 ag | HTR2A ag conf
COc1ccc(Nc2c(-c3cc4ccccc4o3)nc3nc(C)cc(C)n23)cc1 | · | -1 | · | · | · | ·
Cc1cc(C(=O)CSc2nc(N)cc(=O)[nH]2)c(C)n1CC1CCCO1 (configuration not stated) | -4 | 0 | · | 2 | · | ·
NC(=O)c1c(NC(=O)c2ccncc2)sc2c1CCCC2 | -2 | 18* | 4 | 3 | 0 | 5
Cc1c(-c2cccc(NC(=O)c3cccs3)c2)nc2ncccn12 | -54 | 15* | -3 | -9 | -1 | 7
Cc1ccc(S(=O)(=O)N2C[C@H]3[C@H]4C(=O)N(Cc5ccccc5)C(=O)[C@H]4CC(=O)[C@H]3[C@@H]2c2cccc3ccccc23)cc1 | · | 7 | · | · | · | ·
COc1cccc(C(=O)Nc2nnc(C(C)C)s2)c1 | -8 | 22* | 1 | 0 | 0 | -3
CC(C)NC(=O)C1(C)CN(S(C)(=O)=O)CC(=O)N1C1CCN(Cc2ccccc2)CC1 (configuration not stated) | · | 27* | · | · | 0 | -2
CCOc1cccc(CN2CCCC(C(=O)c3cc(Cl)ccc3OC)C2)c1O (configuration not stated) | -5 | 23* | 6 | 0 | 0 | 6
Cc1ccc(S(=O)(=O)N2CCOCC2)cc1NC(=O)COC(=O)/C=C/c1ccco1 | 6 | -2 | · | -5 | · | ·
O=C(CN1CCN(Cc2ccccc2F)C1=O)NCCc1ccc(Cl)cc1 | 6 | 16* | 0 | -5 | -1 | -7
COc1ccc(N=C2CCS(=O)(=O)c3sccc32)cc1 | 0 | -1 | -3 | 0 | · | ·
O=C(NCc1ccc(F)cc1)c1cc(C2CCCCN2C(=O)c2ccc(Cl)cc2)on1 (configuration not stated) | · | 15* | · | · | -1 | -6
COc1ccc(S(=O)(=O)N2CCCCC2)cc1NC(=O)CCNC(=O)c1ccc(Br)cc1 | -7 | 3 | -1 | -1 | · | ·
O=C(COC(=O)c1cnccn1)N=c1sccn1Cc1ccccc1Cl | -3 | -5 | -8 | 5 | · | ·
Cc1cccc(-n2ccnc2SCC(=O)O)c1C | 7 | 1 | -2 | -1 | · | ·
Cc1cc(C)c2nc(NNC(=O)c3ccc(S(=O)(=O)N4CCCC(C)C4)cc3)sc2c1 (configuration not stated) | 8 | 13 | 1 | 3 | · | ·
CN(C(=O)CSC1=NCCS1)c1ccccc1 | 2 | 15* | 0 | 1 | 0.9* | 0
C=C1c2ccccc2O[C@H](C(=O)OCC)[C@H]1OC | · | -2 | · | · | · | ·
O=C(C1CCN(c2ncnc3c2nc2n3CCCCC2)CC1)N1CCN(c2cccc(Cl)c2)CC1 | 1 | 18* | 3 | -2 | -1 | -1
O=C(C1CC(=O)N(c2ccc3c(c2)OCCO3)C1)N1CCN(S(=O)(=O)c2ccccc2F)CC1 (configuration not stated) | · | 18* | · | · | 0 | -4
CCN(C[C@H]1N[C@@](CC)(C(=O)OC)[C@H]2C(=O)N(C)C(=O)[C@@H]12)S(=O)(=O)c1ccc(C(F)(F)F)cc1 | 1 | -2 | · | -7 | · | ·
CCN(CC)S(=O)(=O)c1cccc(-c2nnc(SCc3nc4ccccc4s3)o2)c1 | 0 | -1 | 3 | 8 | · | ·
CC1c2ccccc2N(S(=O)(=O)c2ccccc2)C1C (configuration not stated) | · | -1 | · | · | · | ·
CCN(CC)C(=O)c1csc(COCCO)n1 | · | 4 | · | · | · | ·
O=C(CCc1n[nH]c(=O)[nH]c1=O)N1CCCCC1 | 1 | 16* | -10 | 0 | 0 | -1
SMILES | HDAC3 inhib | m5-HT2A agonist | Fh CTSL1 inh | LANA-H2A inh | OPRM1 ag | HTR2A ag conf
O=C(NCC(=O)N(Cc1ccccc1)C(C(=O)NC1CCCC1)c1cccnc1)c1ccco1 (configuration not stated) | 1 | -4 | 2 | -4 | · | ·
O=C(NCC1OCCc2ccccc21)c1ccc(NC(=O)c2ccc(Cl)cc2Cl)cc1 (configuration not stated) | 1 | 16* | -3 | 9 | 0.8* | 11
COc1ccc(C(=O)COC(=O)C2COc3ccccc3O2)cc1F (configuration not stated) | 3 | 1 | · | 5 | · | ·
O=C(NCc1ccco1)/C(=C\c1ccco1)NC(=O)c1ccccc1Cl | 3 | 4 | 2 | 2 | · | ·
COc1ccc(-c2c(C)c3ccc(O)cc3oc2=O)cc1OC | -106 | 2 | 4 | -3 | · | ·
Brc1ccccc1-c1nnc(SCc2nc3ccccc3s2)o1 | 1 | 16* | -2 | 1 | 0 | -3
Cc1cc(C)c(OCC(=O)OCC(=O)N2CCN(C(=O)c3ccco3)CC2)c(C)c1 | -2 | 19* | -9 | -4 | 0 | -5

Assay outcomes as filed in PubChem BioAssay.
